The values below come from PubChem BioAssay (NCI).

“And” between values parts separate entries of the source, which are not always exact repeats. Equal values may be shown once. Compounds without any hit were thinned out: in the full panel of roughly 83,000, 20% have a hit.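 48-hour exposure, single concentration, 96-well plates; percent growth endpoint where 0 means no net growth. Active: below 10.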 A number with no mark means an inactive call. The source made the active and inactive calls.

For the assay, the system named is MDA-MB-468 breast. Put plainly: NCI-60 one-dose screen, 48 h (100 = growth as untreated, 0 = no growth, -100 = all killed). The note with it: 10 µM unless noted.
As for `COc1ccc(S(=O)(=O)NCCCNc2cc(-c3c(-c4cccc(OC)c4)nc4sccn34)ccn2)cc1`, the growth is 11.3%.
The same measure for `C(/C=C/c1ccccc1)=Nc1ccc(CCc2ccc(N=C/C=C/c3ccccc3)cc2)cc1`: 83.3%.
The value for `CN(C)c1ccc(/C=N\NC(=O)c2ccc3nc(-c4ccc(Cl)cc4)[nH]c3c2)cc1` was 76.1%; that for `CC(=C(c1ccc(OCCN(C)C)cc1)c1ccc(OCCN(C)C)cc1)c1ccc(Cl)cc1` was -81.1% (active); that for `Oc1cccnc1CN1CCOCC1` was 97.2% and 102%.
With `O=[N+]([O-])c1ccc2c(c1)S(=O)c1cc([N+](=O)[O-])ccc1N2`, the growth is 94.8%.
As to `CN1C(=O)C(N=Nc2ccc([N+](=O)[O-])cc2)SC1=S` (stereo not given), the growth was 84.6% and 85.1%.
Consider `CCCn1cnc2c(c1=N)C(c1ccc(Cl)cc1)c1sc3c(CC)cccc3c1O2` (stereo not given), for which the growth was 5.23% (active).
In the case of `COc1ccc(/C=N/Nc2c3ccccc3nc3ccccc23)cc1`, the growth was 73.7%.
Consider `COc1ccccc1/C=C/C=N/NC1=NC2C(S1)N(C)C(=O)N2C` (stereo not given), for which the growth is -5.34% (active).
Consider `CC1(C)N=C(N)N=C(N)N1c1ccc(OCC(=O)Nc2ccccc2)c(Cl)c1`, for which the growth was 56.8%.
Take `O=S(=O)(/N=c1/n(-c2ccccc2)nc2n1CCN2C1=NCCN1)c1ccc(-c2ccccc2)cc1`: the growth is 94.3%.
In the case of `Oc1ccccc1/C=N/Nc1ccc2ccccc2n1`, the growth is 15.1%.
Take `NC(=S)N/N=C/c1cc(-c2cccc(N)c2)ccn1`: the growth was -11.8% (active).
In the case of `Oc1c(CN2CCCC2)cc(COCc2ccccc2)c2cccnc12`, the growth is -15.4% (active).
Consider `COc1ccc(C(=O)c2cc(C(=O)/C=C/c3c(Cl)cccc3Cl)c3cc(C)ccn23)cc1`, for which the growth is 96.1%.
For the molecule `C/C(=C(\c1ccc(OCCN2CCCCCC2)cc1)c1ccc(OC(=O)c2ccccc2)cc1)c1ccc(Cl)cc1`, the growth was 45.5%.
Regarding `Cc1cccc2c1S/C(=C/c1ccc([N+](=O)[O-])cc1)C2=O`, the growth is 112%.
For `CC1=C2[C@@H](CC1)[C@]1(C)O[C@@](C(C)C)(C[C@H]1OC(=O)CO)[C@H]2OC(=O)CCCc1ccccc1`, the growth was 88.3%.
In the case of `COc1ccc(Nc2ncccc2NC(=O)c2cn(Cc3cccc(Oc4ccccc4)c3)nn2)cc1`, the growth was 89.8%.
In the case of `O=C(Nc1ccc(CN2CCOCC2)cc1)c1ccc(-c2cc(Cl)ccc2Cl)o1`, the growth is -56.1% (active).
As to `CCOC(=O)c1nn(C2CCCCO2)c2ccc(NS(=O)(=O)c3ccc(C)cc3)cc12` (stereo not given), the growth is 105%.
Consider `CC1=CC2C(C(O)CC3(C)C2CC(C)C32OCOC23COCO3)C2(C)C/C(=C/O)C(=O)C=C12` (stereo not given), for which the growth was -16.2% (active).
Take `C/C(=C(/c1ccc(Cl)cc1)c1ccc(OCCN2CCCC2)cc1)c1ccc(Cl)cc1`: the growth was 91.1%.
The value for `COc1cc(N=Nc2ccc(N)cc2)c(OC)cc1N=Nc1ccccc1.[Cl][Zn][Cl]` was 118%; that for `O=c1[nH]ccc2nc(N3CCC(O)CC3)nc(Nc3cccc(C(F)(F)F)c3)c12` was 14.5%.
Regarding `CCCCCCCC(=O)SCC/C=C/[C@@H]1CC(=O)NCc2nc(cs2)C2=N[C@@](C)(CS2)C(=O)N[C@@H](C(C)C)C(=O)N1`, the growth was 40.7%.
Turning to `O=C1CC(N2C(=O)/C(=C/C(Cl)=C\c3ccc([N+](=O)[O-])cc3)SC2=S)C(=O)N1c1ccc(Cl)cc1` (stereo not given), the growth is -6.24% (active).
As for `Cc1nc2c(ccc3ccccc32)s1`, the growth was 109%.
The value for `CCOC(=O)C(Cc1ccccc1)(C(=O)OCC)C(Br)C(=O)c1ccccc1` (stereo not given) was -9.41% (active).
For `COc1ccc2nc3ccccc3c(NCc3ccccc3)c2c1`, the growth is -9.89% (active).
As for `COc1ccc(-c2cc(/C=C3\C(=O)Nc4cc(Cl)ccc43)[nH]n2)cc1`, the growth was 11.3%.
In the case of `Fc1ccc(CNCCNc2ncnc3c2cnn3-c2ccccc2)cc1`, the growth is 81.4%.
Regarding `CCOC(=O)CC1CSC(N/N=C(/C)c2cccc(C(F)(F)F)c2)=N1` (stereo not given), the growth is 104%.
The value for `C=C(C)[C@@H]1CC[C@]2(C)[C@H](CC=C3[C@@H]4CC(C)(C)CC[C@]4(C(=O)NCC#CCN4CCN(C)CC4)CC[C@]32C)[C@@]1(C)CCC#N` was 47.9%; that for `CC(=Nc1ccccc1)C1=C(O)C(Cc2ccc(O)cc2)NC1=O` (stereo not given) was 17.6%.
As for `OC(CCCCCCCCC(O)CN1CCc2ccccc2C1)CN1CCc2ccccc2C1` (stereo not given), the growth is 127%.
The value for `C[N+](C)(CCCCCC[N+](C)(C)C1c2ccccc2-c2ccccc21)C1c2ccccc2-c2ccccc21` was 107%; that for `CN1CCN(c2ccc(Nc3nc(NCCCNS(=O)(=O)c4ccc(C(F)(F)F)cc4)c4sccc4n3)cc2)CC1` was -80.9% (active).
Regarding `Fc1cc2[nH]ncc2c2c3c(c(-c4cn[nH]c4)nc12)CCCC3`, the growth was -22.4% (active).
